# Source: PubChem BioAssay (Tox21)
# Results filed as inconclusive are left out. Calls of active or inactive are those of the source. Calls come from the whole dose curve.
# Biological target: Acetylcholinesterase (Homo sapiens) (UniProt P22303)
# Test: Acetylcholinesterase (AChE) small molecule antagonists: fluorescence cell-based qHTS assay (AID 1347398); note: nearly all actives have a fitted effect of over 50% in size; note: potency is the fitted concentration of half-maximal effect
# Settings: SH-SY5Y cells; Potency: AChE activity; outcome: AChE activity; series mostly up to 115 µM; activity change, negative = inhibition: at the top concentration
# Method in brief: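 SH-SY5Y cells (2000/well), attached overnight, incubated with compound 30 min at 37 C. Acetylthiocholine plus Thiolite Green then added for 40 min at room temperature. Thiocholine fluorescence (Ex/Em 490/520 nm) reports cellular AChE activity.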
# % is set by controls: 0 for no effect and ±100 for the full control effect.
# Chain of Acetylcholinesterase (Homo sapiens) (P22303 whole entry, looked up): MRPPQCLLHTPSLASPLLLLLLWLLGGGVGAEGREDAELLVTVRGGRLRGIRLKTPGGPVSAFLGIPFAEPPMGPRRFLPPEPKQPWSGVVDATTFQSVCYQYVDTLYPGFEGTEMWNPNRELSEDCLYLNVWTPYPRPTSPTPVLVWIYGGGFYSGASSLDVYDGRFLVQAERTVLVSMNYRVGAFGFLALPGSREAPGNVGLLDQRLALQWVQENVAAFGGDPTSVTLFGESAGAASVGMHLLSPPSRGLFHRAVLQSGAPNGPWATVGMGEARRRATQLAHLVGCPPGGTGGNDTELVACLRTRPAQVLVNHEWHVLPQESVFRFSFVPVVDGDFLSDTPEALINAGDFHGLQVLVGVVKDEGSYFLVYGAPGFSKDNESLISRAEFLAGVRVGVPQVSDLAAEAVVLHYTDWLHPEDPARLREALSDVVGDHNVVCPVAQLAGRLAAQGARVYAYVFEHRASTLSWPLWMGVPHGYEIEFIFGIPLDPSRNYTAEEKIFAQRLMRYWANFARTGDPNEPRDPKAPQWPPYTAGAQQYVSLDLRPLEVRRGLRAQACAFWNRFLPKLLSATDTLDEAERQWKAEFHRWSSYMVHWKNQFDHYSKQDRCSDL
Structure (SMILES),"activity change, negative = inhibition",Potency
CC1=CC(=O)/C(=C(/C)O)C(=O)O1,2.75% (inactive),–
CCCCN(CCO)CCO,-1.48% (inactive),–
O=C(O)c1snc(Cl)c1Cl,1.36% (inactive),–
CC1=C(/C=C/C(C)=C/C=C/C(C)=C/C(=O)Nc2ccc(O)cc2)C(C)(C)CCC1,–,13.8 µM (active)
CC(C)S,0.063% (inactive),–
O=S(=O)(O)c1ccc2nc(-c3ccccc3)[nH]c2c1,–,inactive
CC1CCCCC1,2.45% (inactive),–
COC(=O)c1ccc(C)cc1,–,inactive
Nc1cc(-c2ccncc2)c[nH]c1=O,–,inactive
NC(=O)c1ccc([N+](=O)[O-])cc1Cl,–,inactive
Clc1ccccn1,–,inactive
CC(C)(C)C(=O)CCc1ccc(Cl)cc1,-2.2% (inactive),–
Cc1cc(SC2=C(O)C[C@@](CCc3ccc(N)cc3)(C(C)C)OC2=O)c(C(C)(C)C)cc1CO,-0.34% (inactive),–
Cc1ccc2ccc(Cl)cc2n1,0.682% [at 53.7 µM] (inactive),–
CCCCC(CC)COC(=O)COc1ccc(Cl)cc1C (stereo not given),-0.792% (inactive),–
O=S(c1cc(Cl)cc(Cl)c1O)c1cc(Cl)cc(Cl)c1O,9.73% [at 53.7 µM] (inactive),–
CC1=CCC(=O)O1,4.69% (inactive),–
CC(=O)OC[C@H]1O[C@@](COC(C)=O)(O[C@H]2O[C@H](COC(C)=O)[C@@H](OC(C)=O)[C@H](OC(C)=O)[C@H]2OC(C)=O)[C@@H](OC(C)=O)[C@@H]1OC(C)=O,–,inactive
CCC=O,0.203% (inactive),–
COc1nc(N)nc2nc[nH]c12,-3.57% (inactive),–

Structure (SMILES),"activity change, negative = inhibition",Potency
CCCCC(C)C(=O)O (stereo not given),4.56% (inactive),–
CCCCCCCCCCCCCC,0.552% (inactive),–
CC(=O)C(C)C,–,inactive
Cc1cn([C@@H]2O[C@H](CO)[C@@H](O)[C@@H]2F)c(=O)[nH]c1=O,4.84% [at 53.7 µM] (inactive),–
CC(C)(C)CC(=O)OCC(=O)[C@@]1(O)CC[C@H]2[C@@H]3CCC4=CC(=O)C=C[C@]4(C)[C@H]3[C@@H](O)C[C@@]21C,9.55% [at 53.7 µM] (inactive),–
CCN(CC)CCOC(=O)C1(C2CCCCC2)CCCCC1,-21.4% [at 53.7 µM] (inactive),–
O=[N+]([O-])c1ccc(Oc2ccc([N+](=O)[O-])cc2)cc1,-4.21% (inactive),–
CCCCCCCCCCCCCCO,–,inactive
O=C1Nc2ccccc2C1(c1ccc(O)cc1)c1ccc(O)cc1,–,inactive
Cc1cc(Cc2cc(C)cc(C(C)(C)C)c2O)c(O)c(C(C)(C)C)c1,–,inactive
COc1ccc(NC(=O)CC(C)=O)cc1,1.64% (inactive),–
Cc1ccc2c(ccc3ccccc32)c1,-3.41% (inactive),–
Cc1ccc(S(=O)(=O)NCl)cc1,–,inactive
CC[C@]12CCCN3CCc4c(n(c5ccccc45)[C@@](O)(C(=O)OC)C1)[C@@H]32,–,inactive
CC1=CCC(C(C)(C)O)CC1 (stereo not given),–,inactive
SCCc1cnccn1,-4.85% (inactive),–
CCCCCC[C@@H](O)C/C=C\CCCCCCCC(=O)O,-14.1% (inactive),–
COc1cc(C(=O)OC(COCCC(C)C)CN2CCOCC2)cc(OC)c1OC (stereo not given),-4.42% [at 53.7 µM] (inactive),–
O=C1c2c(O)ccc(Nc3ccc(CCO)cc3)c2C(=O)c2c([N+](=O)[O-])ccc(O)c21,–,11.2 µM (active)
C/C=C(/C(=C/C)c1ccc(O)cc1)c1ccc(O)cc1,1.44% [at 53.7 µM] (inactive),–

# Biological target: Acetylcholinesterase (Homo sapiens) (UniProt P22303)
# Test: Acetylcholinesterase (AChE) small molecule antagonists: enzyme-based qHTS assay with human liver microsomes (AID 1347399); note: nearly all actives have a fitted effect of over 60% in size
# Settings: Potency: qHTS inhibition; outcome: qHTS inhibition; series mostly up to 115 µM; activity change, negative = inhibition: at the top concentration
# Method in brief: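 Recombinant human AChE (50 mU/mL in the enzyme mix) and human liver microsomes (0.25 mg/mL final) were preincubated with compound and NADPH (0.25 mg/mL final) for 30 min at 37 C. Acetylthiocholine/DTNB was then added; thiocholine was read colorimetrically after 10 min at room temperature.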
Structure (SMILES),"activity change, negative = inhibition",Potency
CC1=CC(=O)/C(=C(/C)O)C(=O)O1,0.415% (inactive),–
CCCCN(CCO)CCO,0.783% (inactive),–
O=C(O)c1snc(Cl)c1Cl,-2.75% (inactive),–
CC1=C(/C=C/C(C)=C/C=C/C(C)=C/C(=O)Nc2ccc(O)cc2)C(C)(C)CCC1,–,inactive
CC(C)S,-0.919% (inactive),–
O=S(=O)(O)c1ccc2nc(-c3ccccc3)[nH]c2c1,–,inactive
CC1CCCCC1,0% (inactive),–
COC(=O)c1ccc(C)cc1,–,inactive
Nc1cc(-c2ccncc2)c[nH]c1=O,–,inactive
NC(=O)c1ccc([N+](=O)[O-])cc1Cl,–,inactive
Clc1ccccn1,–,inactive
CC(C)(C)C(=O)CCc1ccc(Cl)cc1,-0.0801% (inactive),–
Cc1cc(SC2=C(O)C[C@@](CCc3ccc(N)cc3)(C(C)C)OC2=O)c(C(C)(C)C)cc1CO,-2.33% (inactive),–
Cc1ccc2ccc(Cl)cc2n1,0.29% [at 53 µM] (inactive),–
CCCCC(CC)COC(=O)COc1ccc(Cl)cc1C (stereo not given),-1.53% (inactive),–
O=S(c1cc(Cl)cc(Cl)c1O)c1cc(Cl)cc(Cl)c1O,1.41% [at 53 µM] (inactive),–
CC1=CCC(=O)O1,0.376% (inactive),–
CC(=O)OC[C@H]1O[C@@](COC(C)=O)(O[C@H]2O[C@H](COC(C)=O)[C@@H](OC(C)=O)[C@H](OC(C)=O)[C@H]2OC(C)=O)[C@@H](OC(C)=O)[C@@H]1OC(C)=O,–,inactive
CCC=O,-1.21% (inactive),–
COc1nc(N)nc2nc[nH]c12,1.29% (inactive),–

Structure (SMILES),"activity change, negative = inhibition",Potency
CCCCC(C)C(=O)O (stereo not given),-0.869% (inactive),–
CCCCCCCCCCCCCC,0.157% (inactive),–
CC(=O)C(C)C,–,inactive
Cc1cn([C@@H]2O[C@H](CO)[C@@H](O)[C@@H]2F)c(=O)[nH]c1=O,1.18% [at 53 µM] (inactive),–
CC(C)(C)CC(=O)OCC(=O)[C@@]1(O)CC[C@H]2[C@@H]3CCC4=CC(=O)C=C[C@]4(C)[C@H]3[C@@H](O)C[C@@]21C,-0.42% [at 53 µM] (inactive),–
CCN(CC)CCOC(=O)C1(C2CCCCC2)CCCCC1,-1.09% [at 53 µM] (inactive),–
O=[N+]([O-])c1ccc(Oc2ccc([N+](=O)[O-])cc2)cc1,1.2% (inactive),–
CCCCCCCCCCCCCCO,–,inactive
O=C1Nc2ccccc2C1(c1ccc(O)cc1)c1ccc(O)cc1,–,inactive
Cc1cc(Cc2cc(C)cc(C(C)(C)C)c2O)c(O)c(C(C)(C)C)c1,–,inactive
COc1ccc(NC(=O)CC(C)=O)cc1,-0.171% (inactive),–
Cc1ccc2c(ccc3ccccc32)c1,-0.686% (inactive),–
Cc1ccc(S(=O)(=O)NCl)cc1,–,inactive
CC[C@]12CCCN3CCc4c(n(c5ccccc45)[C@@](O)(C(=O)OC)C1)[C@@H]32,–,inactive
CC1=CCC(C(C)(C)O)CC1 (stereo not given),–,inactive
SCCc1cnccn1,-0.149% (inactive),–
CCCCCC[C@@H](O)C/C=C\CCCCCCCC(=O)O,-0.247% (inactive),–
COc1cc(C(=O)OC(COCCC(C)C)CN2CCOCC2)cc(OC)c1OC (stereo not given),0.336% [at 53 µM] (inactive),–
O=C1c2c(O)ccc(Nc3ccc(CCO)cc3)c2C(=O)c2c([N+](=O)[O-])ccc(O)c21,5.58% (inactive),–
C/C=C(/C(=C/C)c1ccc(O)cc1)c1ccc(O)cc1,-0.778% [at 53 µM] (inactive),–
